High-throughput results from PubChem.
TIM10 inh: growth inhibitors of isogenic TIM10 control yeast, primary screen, counter-screen for tim10-1 yeast inhibitor project, luminescence, uHTS. hit rate 1.4% among 330,000. S. cerevisiae TIM10 strain growth, BacTiter-Glo luminescence, 24 h. AID 463195, 2010. inhibition, % at 10 µM;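 active = inhibition of 40% or more at the single tested concentration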;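 also: wild-type TIM10 isogenic control strain grown at permissive 25 °C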
PfHsp90 set2: growth inhibition of PfHsp90-expressing yeast, primary screen, antimalarial PfHsp90 inhibitor project, S. cerevisiae, BacTiter-Glo luminescence, single point, set 2; inhibition, % at 9.4 µM; hit rate 0.32% among 310,000; BacTiter-Glo ATP, 48 h; yeast lacking PDR1 and PDR3 efflux regulators;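 active = every replicate shows inhibition above about 80%, whatever the replicate mean, limit read from the data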
tim23-1 inh: growth inhibitors of tim23-1 mutant yeast, primary screen, luminescence, uHTS. S. cerevisiae tim23-1 growth, BacTiter-Glo luminescence, 24 h. inhibition, % at 20 µM. hit rate 1.3% among 330,000;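 active = growth inhibition of the mutant yeast at or above 50%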;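 also: temperature-sensitive mutant grown at 25 °C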
tim10-1 inh: growth inhibitors of tim10-1 mutant yeast, primary screen, luminescence, uHTS; S. cerevisiae tim10-1 ts strain growth, BacTiter-Glo, 24 h; inhibition, % at 20 µM; hit rate 2.2% among 330,000;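 active = inhibition of at least 40%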;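 also: mutant grown at 25 °C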
Rce1 inhib: yeast Rce1p protease inhibitors, primary screen, biochemical, fluorescence, cell-free homogeneous | CAAX prenyl protease 2 (Saccharomyces cerevisiae (strain ATCC 204508 / S288c)), Q03530 | yeast membranes, quenched prenylated peptide cleavage fluorescence | calls only | hit rate 0.27% among 290,000 | AID 2563, 2010;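 active = fall in fluorescence gain of 50% or more versus controls, with final raw signal at or below 3038400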
Target sequence (Q03530 whole entry, looked up): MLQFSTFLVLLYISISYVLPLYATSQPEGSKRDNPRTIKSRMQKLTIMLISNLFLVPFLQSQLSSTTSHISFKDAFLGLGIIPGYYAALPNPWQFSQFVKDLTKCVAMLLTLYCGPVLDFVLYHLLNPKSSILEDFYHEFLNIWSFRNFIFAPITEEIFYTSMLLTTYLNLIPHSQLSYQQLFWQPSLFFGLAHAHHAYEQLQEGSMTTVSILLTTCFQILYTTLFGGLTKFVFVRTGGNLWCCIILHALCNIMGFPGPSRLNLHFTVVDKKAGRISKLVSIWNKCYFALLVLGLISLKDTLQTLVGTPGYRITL
Hits are given with their value; n = inactive; x = not tested or not shown; + = active, no number; ! = not active in a repeat. An excerpt weighted towards active compounds, which were near 3.7% of everything screened.

SMILES	TIM10 inh	PfHsp90 set2	tim23-1 inh	tim10-1 inh	Rce1 inhib
CCn1c(CNc2ccc(Cl)cc2)nnc1SCc1ccccc1	n	92.5	n	n	n
CC(=O)Nc1cccc(NC(=O)CSc2nc3c(c(=O)n(C)c(=O)n3C)n2C)c1	n	n	n	n	n
CCC(C)n1ncn(-c2ccc(N3CCN(c4ccc(OCC5COC(Cn6cncn6)(c6ccc(Cl)cc6Cl)O5)cc4)CC3)cc2)c1=O (configuration not stated)	n	92	n	n	n
CCOC(=O)C1=C(C)OC(N)=C(C#N)C1c1cc2c(cc1[N+](=O)[O-])OCO2 (configuration not stated)	n	n	n	n	+
O=c1cc2oc3cc(O)c(O)cc3c(-c3ccccc3[N+](=O)[O-])c-2cc1O	n	83	n	n	n
O=C(CN1C(=O)c2ccccc2C1=O)NC1CCC(O)CC1 (configuration not stated)	n	n	n	n	x
O=C(NCc1ccco1)c1cccc(Nc2nc3ccc(Br)cc3[nH]2)c1	n	n	n	n	n
O=C(CCN1C(=O)/C(=C/c2cccs2)SC1=S)NC1=NCCS1	x	106.3	x	x	x
Oc1ccc(/C=C/c2ccnc3ccccc23)cc1	n	n	n	n	n
Cc1ccc(C(=O)NCC(=O)OCC(=O)NCCc2ccccc2)s1	n	n	n	n	n
CN1CCCN(C(=O)/C=C/c2ccc(Cl)cc2Cl)CC1	n	n	n	n	n
C/C(=N\NC(=O)CO/N=C(\C)c1cccs1)c1ccc(N)cc1	n	n	n	n	n
COc1ccc(-n2sc3c(c2=S)-c2cc(OC)ccc2NC3(C)C)cc1	n	n	n	n	n
CCN(CC)c1ccc(C(=O)OCc2c(C)noc2C)cc1	n	n	n	n	n
CC1=CN2C(=N)/C(=C/c3ccc([N+](=O)[O-])o3)C(=O)N=C2S1	x	97	x	x	n
CC(=NNC(=S)N1CC2CCC(CC2)C1)c1ccncn1	x	111	x	x	x
O=[N+]([O-])c1ccc(O)c(C2CCCCC2)c1	x	108.0	x	x	x
C[n+]1c2n(c3ccccc31)N=C(c1cc(C(C)(C)C)c(O)c(C(C)(C)C)c1)CS2	n	n	n	n	+
O=C(NS(=O)(=O)c1ccccc1)c1ccccc1O	n	n	n	n	x
O=C(CCl)Nc1cc(-c2ccccc2)nn1-c1ccccc1	n	n	n	n	n
Cc1cc(NC(=O)CSc2nnc(C)o2)no1	n	n	n	n	n
Cc1ccc(S(=O)(=O)N(C(=O)c2ccncc2)c2ccc(OC(=O)c3ccncc3)cc2)c(C)c1	n	89.2	n	n	n
CCN(CC)CCNC(=O)CSc1c2c(nc3cc(Cl)ccc13)CCCC2	n	n	n	n	+
O=[N+]([O-])c1cc2no[n+]([O-])c2cc1N1CCCCC1	x	105	x	x	x
O=C(Nc1cc(S(=O)(=O)N2CCOCC2)ccc1N1CCCC1)c1cnccn1	n	n	n	n	+
SMILES	TIM10 inh	PfHsp90 set2	tim23-1 inh	tim10-1 inh	Rce1 inhib
O=C(Oc1ccc(Br)cc1C(=S)N1CCCC1)c1ccccc1F	n	n	n	n	n
O=C1CC(N2CCN(c3nc4ccccc4s3)CC2)C(=O)N1Cc1cccs1 (configuration not stated)	n	105	n	n	n
O=C(O)C1CCN(S(=O)(=O)c2ccc(N3CCCC3C(=O)O)c([N+](=O)[O-])c2)CC1 (configuration not stated)	n	n	n	n	n
COc1ccc(-c2cc3nc(C)c(CCC(=O)N4CCN(c5ccccn5)CC4)c(C)n3n2)c(OC)c1	n	n	n	n	+
COc1ccc(CC(=O)N[C@@H]2c3ccccc3CC[C@@H]2OCc2ccccc2)cc1	n	n	n	n	x
CCN(Cc1ccccc1)S(=O)(=O)c1ccc(C(=O)N(CCCN(C)C)c2nc3ccc(F)cc3s2)cc1	n	n	n	n	n
C=C(C)C1CC=C(C)/C(=N/NC(=O)c2ccc(NC(=O)c3cccc(C)c3)cc2)C1 (configuration not stated)	n	n	n	n	n
COCc1cc(SC2CCCCC2)nc(C)n1	n	n	n	n	n
CC1(C(=O)c2ccccc2)C2c3c(ccc4ccccc34)OC(=O)C21C(=O)N1CCOCC1 (configuration not stated)	n	105.2	n	n	n
O=C(CCc1ccccc1)NC(c1cccs1)c1cc(Cl)c2cccnc2c1O (configuration not stated)	x	101	x	x	n
CCCCCCCCCCCCCCCC(O)C[N+](C)(C)CCO (configuration not stated)	x	111	x	x	x
O=C(O)CCNS(=O)(=O)c1ccc2c(c1)OCCCO2	n	n	n	n	n
Cc1cccc(NC(=O)c2cnc3sccn3c2=O)c1	n	n	n	n	n
COc1ccc(N(C(=O)c2ccncc2)S(=O)(=O)c2ccc(Cl)cc2)cc1	n	96.9	n	n	n
CCC(=O)NC(c1ccco1)c1cc(Cl)c2cccnc2c1OC (configuration not stated)	n	x	n	n	x
N#CCCN(C(=O)Nc1ccccc1)C1CCCCC1	x	n	x	x	x
COc1ccccc1NC(=O)C(C)NS(=O)(=O)c1ccc(Cl)cc1 (configuration not stated)	n	n	n	n	n
O=C(c1ccc(Cn2cnnn2)cc1)N1CCCC(Nc2ccc(F)cc2)C1 (configuration not stated)	n	n	n	n	+
O=[N+]([O-])c1cc(S(=O)(=O)N2CCCC2)ccc1NN=C1CCCCC1	n	n	n	n	+
CN(C)CCN(C(=O)c1ccc2ccccc2c1)c1nc2ccc(F)cc2s1	n	n	n	n	+
CCc1ccc(S(=O)(=O)N(C(=O)c2ccncc2)c2ccc(OC(=O)c3ccncc3)cc2)cc1	n	100.9	n	n	n
CC(=O)N1c2ccc(S(=O)(=O)N3CCCC(C(=O)N4CCCCC4)C3)cc2CC1C (configuration not stated)	n	n	n	n	n
O=C(c1ccc(Cl)cc1)N1CCN(c2ccc(F)cc2)CC1	n	102	n	n	n
Cc1ccc(C2SCCN2C(=O)c2ccc([N+](=O)[O-])cc2)cc1 (configuration not stated)	n	n	n	n	n
COc1ccc(C(CNC(=O)COc2cc(C)c(Cl)c(C)c2)N2CCCCC2)cc1 (configuration not stated)	n	n	n	n	+
O=C(CCCCl)NC(=S)Nc1ccc(N2CCOCC2)cc1	n	n	n	n	n
CN(CC(=O)Nc1cccc(F)c1)C(=O)CCc1nc2ccccc2c(=O)[nH]1	n	n	n	n	n
COc1cc2c(cc1OC)C(C)N(C(=O)c1cc3c(=O)oc4ccc(C)cc4c3s1)CC2 (configuration not stated)	n	x	n	n	+
CCCCN(C)CCNC(=O)c1cc2c(-c3cccc(OC)c3)nn(C)c2s1	n	n	n	n	+
